Measurements: PubChem BioAssay (NCI)
Compounds without any hit were thinned out: in the full panel of roughly 83,000, 20% have a hit.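 Cell lines were cultured in 96-well plates, exposed to a single compound concentration, and assessed for percent growth 48 hours later.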 The source made the active and inactive calls. How the source made its calls: active means growth percent below 10; inactive means the rest.

What was measured:
Test in all cases: NCI-60 one-dose screen, 48 h (100 = growth as untreated, 0 = no growth, -100 = all killed)
Details in all cases: 10 µM unless noted
T-47D breast = tested on: T-47D breast
MDA-MB-435 melanoma = tested on: MDA-MB-435 melanoma
SW-620 colon = tested on: SW-620 colon
MCF7 breast = tested on: MCF7 breast
HCT-116 colon = tested on: HCT-116 colon
HCC-2998 colon = tested on: HCC-2998 colon
KM12 colon = tested on: KM12 colon
BT-549 breast = tested on: BT-549 breast

Compound | growth (T-47D breast) | growth (MDA-MB-435 melanoma) | growth (SW-620 colon) | growth (MCF7 breast) | growth (HCT-116 colon) | growth (HCC-2998 colon) | growth (KM12 colon) | growth (BT-549 breast)
CCOC(=O)CC(c1ccccc1)C(C#N)c1ccccc1 (centres undefined) | 89.6% (inactive) | 96.4% (inactive) | 95.3% (inactive) | 99.8% (inactive) | 92% (inactive) | 114% (inactive) | 92.3% (inactive) | 
CCN(CC)c1ccc(/C=C/C=C2\NC(=O)NC2=O)cc1 | 31.9% (inactive) | -5.48% (active) | 31.2% (inactive) |  | 10.1% (inactive) | 37.2% (inactive) | 32.4% (inactive) | 
Cn1cc(-c2noc(-c3cn(C)c4ncc(Br)cc34)n2)c2cc(Cl)ccc21 | 31.6% (inactive) | 68.3% (inactive) | 39.9% (inactive) |  | 35.2% (inactive) | 93.9% (inactive) | 75.7% (inactive) | 
C/C=C/C1OC23CCCCC2C(C#N)(C(=N)O3)C1(C#N)C#N (centres undefined) | 84.9% (inactive) | 91.8% (inactive) | 92.9% (inactive) | 86.2% (inactive) | 94.2% (inactive) | 109% (inactive) | 96.3% (inactive) | 
COc1cc(OC)cc(C(=O)Nc2cc(-c3cccnc3)nc(NCCCN3CCOCC3)n2)c1 | 72.8% (inactive) | 102% (inactive) | 99.9% (inactive) | 88% (inactive) | 89.2% (inactive) | 123% (inactive) | 104% (inactive) | 
COc1ccc2c(c1)C(C)Cc1c(Cl)nc(C)nc1N2C (centres undefined) | 39.6% (inactive) | -20.5% (active) | 24.8% (inactive) |  | 12.2% (inactive) | 30.3% (inactive) | 21% (inactive) | 
COc1ccc2nc3cc(Cl)ccc3c(Nc3ccc(O)cc3)c2c1 | 80% (inactive) | 96% (inactive) | 49.1% (inactive) | 24.6% (inactive) | 53.1% (inactive) |  | 63.5% (inactive) | 
CCCC(NC(=O)OCc1ccccc1)C(=O)O (centres undefined) | 99.6% (inactive) | 109% (inactive) | 97.9% (inactive) | 96% (inactive) | 98.1% (inactive) |  | 109% (inactive) | 
O=C(CCN1CCCCC1)c1ccc(Cl)cc1 | 92.6% (inactive) | 105% (inactive) | 103% (inactive) | 91.8% (inactive) | 96.7% (inactive) | 112% (inactive) | 102% (inactive) | 
CCCOc1ccc(-c2nc(-c3ccc(N)cc3)cs2)cc1 | 84.9% (inactive) | 107% (inactive) | 113% (inactive) | 86% (inactive) | 95.5% (inactive) |  | 115% (inactive) | 
CCCCCn1sc(=O)n(Cc2ccc(CNC(=O)OCc3ccc4cccc(O)c4n3)cc2)c1=O | -47.3% (active) | -70.1% (active) | -48.5% (active) | 0.802% (active) | -76.9% (active) | 5.53% (active) | 11.8% (inactive) | 
Cc1cc(C)c(O)c(CNCCCNCc2cc(C)cc(C)c2O)c1 | 67.3% (inactive) | 2.52% (active) | 71.8% (inactive) | 38.2% (inactive) | 51.6% (inactive) | -51.4% (active) | 61.3% (inactive) | 
O=C(O)c1ccccc1C(F)(F)F | 76.5% (inactive) | 107% (inactive) | 98.7% (inactive) | 92.8% (inactive) | 91.2% (inactive) |  | 96.3% (inactive) | 
Cc1cc2c(C(C)C)c(O)c(O)c(C=NCc3ccoc3)c2c(O)c1-c1c(C)cc2c(C(C)C)c(O)c(O)c(C=NCc3ccco3)c2c1O | 33.5% (inactive) | 67.1% (inactive) | 24.6% (inactive) | 22.4% (inactive) | 20.7% (inactive) | 35.5% (inactive) | 19.4% (inactive) | 
O=C(NCCCNC(=O)OCc1ccc2cccc(O)c2n1)OCc1ccc2cccc(O)c2n1 | 49.1% (inactive) | 18.5% (inactive) | 4.75% (active) | 19.3% (inactive) | -46.3% (active) | 85.1% (inactive) | 53.3% (inactive) | 
CCOC(=O)C(C(C)=O)c1nc2sc3cc(Cl)c(Cl)cc3n2c(=O)c1C#N (centres undefined) | 78% (inactive) | 106% (inactive) | 116% (inactive) | 65.4% (inactive) | 101% (inactive) | 106% (inactive) | 98.6% (inactive) | 
COc1cc(-c2nc(SCCC(C)C)nc(Nc3ccc(S(N)(=O)=O)cc3)c2C#N)cc(OC)c1OC |  | 22.2% (inactive) | 36.3% (inactive) | 16.9% (inactive) | 3.77% (active) | 35.2% (inactive) | 19.9% (inactive) | 27.6% (inactive)
C=CCCC1(C)NC(=O)NC1=O (centres undefined) |  | 99.4% (inactive) | 102% (inactive) | 92.4% (inactive) | 96.6% (inactive) |  |  | 100% (inactive)

Compound | growth (T-47D breast) | growth (MDA-MB-435 melanoma) | growth (SW-620 colon) | growth (MCF7 breast) | growth (HCT-116 colon) | growth (HCC-2998 colon) | growth (KM12 colon) | growth (BT-549 breast)
Cc1cc[n+](CCCCCCCCCC[n+]2ccc(C)cc2)cc1 |  | 102% (inactive) | 103% (inactive) | 93.6% (inactive) | 96.4% (inactive) | 92.8% (inactive) |  | 101% (inactive)
CN(C)c1ccc(N=Nc2ccc3ccccc3c2)cc1 |  | 101% (inactive) | 96.9% (inactive) | 43.9% (inactive) | 66% (inactive) | 99.8% (inactive) | 92.8% (inactive) | 101% (inactive)
COc1cc2c(c(OC)c1)C1c3cc(OC)ccc3NC(=O)N1CC2 (centres undefined) | 88.7% (inactive) | 9.36% (active) | 49.4% (inactive) |  | 65.2% (inactive) | 94% (inactive) | 49.4% (inactive) | 
COCCCNc1nc(NC(=O)c2cc(Br)cc(C(F)(F)F)c2)cc(-c2cccnc2)n1 | 65% (inactive) |  | 86.9% (inactive) | 83.8% (inactive) | 85.6% (inactive) | 114% (inactive) | 105% (inactive) | 
CCCCC(CC)COC(=O)C[N+](C)(C)CCOC(c1ccccc1)c1ccccc1 (centres undefined) |  | 0.527% (active) | 52.2% (inactive) | 33.6% (inactive) | 31.7% (inactive) | 3.56% (active) |  | 17.6% (inactive)
CC(C)[C@H]1COC(=O)N1[C@@H]1C(=O)N([C@@H](CCC(=O)N2CCN(C3CCCC3)CC2)C(=O)N[C@@H]2CCCc3ccccc32)[C@@H]1/C=C/c1cccc(Cl)c1 | 61.4% (inactive) |  | 61.9% (inactive) | 34.7% (inactive) | 32.7% (inactive) | 51.8% (inactive) | 48.8% (inactive) | 
CSc1nc(=S)c2nc(SC)n(-c3ccccc3)c2[nH]1 |  | 103% (inactive) | 97.1% (inactive) | 90.7% (inactive) | 93.1% (inactive) | 115% (inactive) |  | 104% (inactive)
O=C1/C(=C\c2cn(CC(O)CN3CCCCC3)c3ccccc23)c2ccccc2N1c1c(Cl)cccc1Cl (centres undefined) |  | -93.3% (active) | -91.8% (active) | -77.5% (active) | -78.6% (active) | -82.4% (active) | -95.3% (active) | -86.1% (active)
O=C(Nc1ccc(Cl)c(C(F)(F)F)c1)Nc1ccc(-c2cccnc2)cc1N1CCC(CO)CC1 | 5.62% (active) |  | 35.5% (inactive) | 16.2% (inactive) | 11.8% (inactive) | 13.9% (inactive) |  | 
COC(=O)c1c(C)[nH]c(/C=C2\N=C(c3ccc[nH]3)C=C2OC)c1C |  | -44.9% (active) | 1.56% (active) | 1.82% (active) | -75% (active) | -40.9% (active) | -2.32% (active) | 0.541% (active)
O=C(NCc1ccc(Cn2c(=O)sn(-c3ccccc3)c2=O)cc1)OCc1ccc2c(Br)cc(Br)c(O)c2n1 | -49.8% (active) | -77.6% (active) | -50.2% (active) |  | -71.8% (active) | -80% (active) | -61.8% (active) | 
CC1Cc2ccc(OCCN(C)C)cc2C1=O (centres undefined) |  | 102% (inactive) | 101% (inactive) | 100% (inactive) | 95.4% (inactive) | 109% (inactive) |  | 99.3% (inactive)
Cc1ccc2c(n1)C(=O)C(Cl)=C(Nc1ccc(N3CCN(C)CC3)cc1)C2=O | -61.1% (active) |  | -69.8% (active) | -61.9% (active) | -64.9% (active) |  | 92.1% (inactive) | 
CC(C)CCNCC(C)(C)O |  | 112% (inactive) | 109% (inactive) | 109% (inactive) | 109% (inactive) | 109% (inactive) |  | 110% (inactive)
O=C(CSc1nc2ccc([N+](=O)[O-])cc2[nH]1)Nc1cccc(Cl)c1 |  | 20.5% (inactive) | 39.9% (inactive) |  | 14.7% (inactive) | 34.4% (inactive) | 23.9% (inactive) | 17.2% (inactive)
Nc1ccc2c(c1)Cc1cc(NC(=O)C(F)(F)F)ccc1-2 | 81.8% (inactive) |  | 105% (inactive) | 60.1% (inactive) | 108% (inactive) | 105% (inactive) | 97.7% (inactive) | 
Cc1cc(C)nc(SCC(=O)Nc2cccc(N=Cc3ccccc3O)c2)n1 |  |  | 99.1% (inactive) | 94.3% (inactive) | 97.3% (inactive) | 121% (inactive) |  | 92.9% (inactive)
